tim10-1 inh = growth inhibitors of tim10-1 mutant yeast, primary screen, luminescence, uHTS | 2.2% of 330,000 active | inhibition, % at 20 µM | S. cerevisiae tim10-1 ts strain growth, BacTiter-Glo, 24 h | AID 463190, 2010;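 active means inhibition of at least 40%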;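 further: mutant grown at 25 °C; 0% = DMSO wells with yeast and 100% = wells holding no yeast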
tim23-1 inh = growth inhibitors of tim23-1 mutant yeast, primary screen, luminescence, uHTS; S. cerevisiae tim23-1 growth, BacTiter-Glo luminescence, 24 h; inhibition, % at 20 µM; 1.3% of 330,000 active;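 active means growth inhibition of the mutant yeast at or above 50%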;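 further: temperature-sensitive mutant grown at 25 °C; plate controls were DMSO-treated mutant yeast for no effect and medium wells lacking yeast for full effect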
PfHsp90 yeast 2 = growth inhibition of PfHsp90-expressing yeast, primary screen, antimalarial PfHsp90 inhibitor project, S. cerevisiae, BacTiter-Glo luminescence, single point, set 2 | 0.32% of 310,000 active | BacTiter-Glo ATP, 48 h; yeast lacking PDR1 and PDR3 efflux regulators | AID 504621, 2011 | inhibition, % at 9.4 µM;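 active means every replicate shows inhibition above about 80%, whatever the replicate mean, limit read from the data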;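 further: 0% = DMSO neutral controls and 100% = 20 µM radicicol positive controls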
TIM10 inh = growth inhibitors of isogenic TIM10 control yeast, primary screen, counter-screen for tim10-1 yeast inhibitor project, luminescence, uHTS; S. cerevisiae TIM10 strain growth, BacTiter-Glo luminescence, 24 h; inhibition, % at 10 µM; 1.4% of 330,000 active; AID 463195, 2010;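 active means inhibition of 40% or more at the single tested concentration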;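 further: wild-type TIM10 isogenic control strain grown at permissive 25 °C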
Rce1 inh = yeast Rce1p protease inhibitors, primary screen, biochemical, fluorescence, cell-free homogeneous | yeast membranes, quenched prenylated peptide cleavage fluorescence | calls only | 0.27% of 290,000 active | AID 2563, 2010;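 active means fall in fluorescence gain of 50% or more versus controls, with final raw signal at or below 3038400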;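 further: plate controls were neutral control wells for no effect and wells lacking membranes for full effect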
Target sequence (Q03530 whole entry, looked up): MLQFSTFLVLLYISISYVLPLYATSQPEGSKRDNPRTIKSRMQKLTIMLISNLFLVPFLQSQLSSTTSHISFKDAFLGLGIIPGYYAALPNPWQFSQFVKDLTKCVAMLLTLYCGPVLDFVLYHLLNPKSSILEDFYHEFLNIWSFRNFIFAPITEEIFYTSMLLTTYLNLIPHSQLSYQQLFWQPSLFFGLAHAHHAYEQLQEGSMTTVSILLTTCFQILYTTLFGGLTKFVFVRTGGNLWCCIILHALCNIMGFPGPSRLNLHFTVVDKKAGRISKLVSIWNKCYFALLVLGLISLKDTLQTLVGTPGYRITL
tim10-1 confirm = growth inhibitors of tim10-1 mutant yeast, confirmation, single concentration, luminescence, S. cerevisiae | shares compounds with tim10-1 inh | S. cerevisiae tim10-1 ts strain growth, BacTiter-Glo, 24 h | inhibition, % at 20 µM | 56% of 7,400 active | AID 463213, 2010;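 active means inhibition of yeast growth at or above a set limit in either of two repeat tests at 20 µM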;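 further: tim10-1 mutant grown at permissive 25 °C to find synthetic lethal compounds; 0% = DMSO yeast wells and 100% = medium wells without yeast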
tim10 confirm = growth inhibitors of wild-type TIM10 yeast, confirmation, counter-screen for tim10-1 synthetic lethality project, single concentration, luminescence, S. cerevisiae | shares compounds with TIM10 inh | S. cerevisiae tim10 strain growth, BacTiter-Glo luminescence, 24 h | inhibition, % at 10 µM | 63% of 4,600 active | AID 463215, 2010;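 active means inhibition of yeast growth at or above a set limit in either of two replicates at 10 µM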;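 further: this counterscreen used the strain with wild-type TIM10; 0% = yeast with DMSO and 100% = medium wells lacking yeast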
tim23-1 confirm = tim23-1 mutant yeast growth inhibitors, confirmation, luminescence, single concentration; inhibition, % at 20 µM; AID 463218, 2010; shares compounds with tim23-1 inh; 83% of 4,400 active; S. cerevisiae tim23-1 growth, BacTiter-Glo luminescence, 24 h;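 active means inhibition above about 39% in either of two replicate wells at 20 µM, limit read from the data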;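 further: temperature-sensitive tim23-1 mutant grown at 25 °C; 0% = DMSO wells with yeast and 100% = medium wells without yeast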
* = called active by the depositor. In the library only some 3.7% were active in any assay of this set; here they are far more common.

What do the screens show for `CC1=NN(c2ccc(Cl)cc2)C(=O)C1C(c1cccc(O)c1)c1c(C)[nH]n(-c2ccc(Cl)cc2)c1=O` (configuration not stated)?
tim10-1 inh: 48*; tim23-1 inh: 57*; PfHsp90 yeast 2: 4; TIM10 inh: 37; Rce1 inh: inactive; tim10-1 confirm: 29; tim23-1 confirm: 51*

How did Cc1ccc(C(=O)/C=C/c2ccc3ncccc3c2)cc1 do in these assays?
tim10-1 inh: 53*; tim23-1 inh: 69*; PfHsp90 yeast 2: -1; TIM10 inh: 52*; Rce1 inh: inactive; tim10-1 confirm: 52*; tim10 confirm: 50*; tim23-1 confirm: 47*

What do the screens show for `Cn1cc([N+](=O)[O-])c(C(=O)Nc2sc3c(c2C#N)CCC3)n1`?
tim10-1 inh: 45*; tim23-1 inh: 56*; PfHsp90 yeast 2: 16; TIM10 inh: 31; Rce1 inh: inactive; tim10-1 confirm: 34*; tim23-1 confirm: 48*

How did CN(C(=O)/C=C/c1ccc([N+](=O)[O-])s1)c1ccccc1 do in these assays?
tim10-1 inh: 45*; tim23-1 inh: 53*; PfHsp90 yeast 2: -25; TIM10 inh: 43*; Rce1 inh: inactive; tim10-1 confirm: 59*; tim10 confirm: 49*; tim23-1 confirm: 50*

What do the screens show for `CC(C)COP(=O)(OCC(C)C)C(Nc1ccccc1)c1ccc(F)cc1` (configuration not stated)?
tim10-1 inh: 15; tim23-1 inh: 46; PfHsp90 yeast 2: -15; TIM10 inh: 25; Rce1 inh: inactive

Results for O=C(Nc1cccc(C(F)(F)F)c1)C(SCCO)c1ccccc1 (configuration not stated) ?
tim10-1 inh: 14; tim23-1 inh: 20; PfHsp90 yeast 2: -4; TIM10 inh: 12; Rce1 inh: inactive

How did CCCCCCCCC/C(=N\O)c1ccccn1 do in these assays?
tim10-1 inh: 48*; tim23-1 inh: 65*; PfHsp90 yeast 2: 111*; TIM10 inh: 72*; Rce1 inh: inactive; tim10-1 confirm: 17; tim10 confirm: -3; tim23-1 confirm: 70*

How did COc1cc(Nc2ccccn2)cc(C(=O)Nc2cccc(C(F)(F)F)c2)c1 do in these assays?
tim10-1 inh: 49*; tim23-1 inh: 51*; PfHsp90 yeast 2: 18; TIM10 inh: 29; Rce1 inh: inactive; tim10-1 confirm: 36*; tim23-1 confirm: 65*

Results for Fc1ccc(NC(=S)NCCc2ccccc2)c(F)c1F ?
tim10-1 inh: 40*; tim23-1 inh: 51*; PfHsp90 yeast 2: 3; TIM10 inh: 41*; Rce1 inh: inactive; tim10-1 confirm: 19; tim10 confirm: 35*; tim23-1 confirm: 49*

What do the screens show for `CC(=O)Nc1ccc(NC(=O)CCCc2ccccc2)cc1`?
tim10-1 inh: 14; tim23-1 inh: 22; PfHsp90 yeast 2: 7; TIM10 inh: 8; Rce1 inh: inactive

What do the screens show for `Cc1ccc(S(=O)(=O)/N=C2\C=C(Nc3cccc(C(=O)O)c3)C(=O)c3ccccc32)cc1`?
tim10-1 inh: 18; tim23-1 inh: 32; PfHsp90 yeast 2: 23; TIM10 inh: 18; Rce1 inh: inactive

Results for C[C@@]12C(=O)Nc3cc(Cl)ccc3C(=O)N1[C@H]1c3ccccc3OC[C@@H]1[C@@H]2c1ccccc1 ?
tim10-1 inh: 23; tim23-1 inh: 34; PfHsp90 yeast 2: 7; TIM10 inh: 7

How did COc1ccc(C(=O)/C=C/C(=O)N(CC(=O)NC2CCCCC2)CC2CCCO2)c(O)c1 (configuration not stated) do in these assays?
tim10-1 inh: 46*; tim23-1 inh: 51*; PfHsp90 yeast 2: 4; TIM10 inh: 49*; Rce1 inh: inactive; tim10-1 confirm: 56*; tim10 confirm: 52*; tim23-1 confirm: 60*

Results for COc1ccc(C(=O)NC(=S)NC(C)(C)C)cc1Br ?
tim10-1 inh: 40*; tim23-1 inh: 64*; PfHsp90 yeast 2: 6; TIM10 inh: 60*; Rce1 inh: inactive; tim10-1 confirm: 47*; tim10 confirm: 53*; tim23-1 confirm: 77*

Results for O=C(NC1CCCCCC1)c1cc(S(=O)(=O)N2CCCCC2)ccc1N1CCOCC1 ?
tim10-1 inh: 23; tim23-1 inh: 8; PfHsp90 yeast 2: 0; TIM10 inh: 20; Rce1 inh: inactive

How did Cc1ccc(CNC(=O)COC(=O)c2nc(-c3ccccc3)oc2C)cc1 do in these assays?
tim10-1 inh: -3; tim23-1 inh: 28; PfHsp90 yeast 2: -99; TIM10 inh: -4

Results for Cc1ccc(NC(=O)CN2C(=O)S/C(=C/c3ccncc3)C2=O)cc1 ?
tim10-1 inh: 45*; tim23-1 inh: 56*; PfHsp90 yeast 2: 32; TIM10 inh: 42*; tim10-1 confirm: 42*; tim10 confirm: 43*; tim23-1 confirm: 51*

Results for O=C(NCCNC(=O)c1ccccc1F)c1ccco1 ?
tim10-1 inh: -9; tim23-1 inh: -4; PfHsp90 yeast 2: -9; TIM10 inh: -18; Rce1 inh: inactive

Results for CCC(C)N(C(=O)COC(=O)C1CCN(S(=O)(=O)c2ccc(C)c(C)c2)CC1)C1CCS(=O)(=O)C1 (configuration not stated) ?
tim10-1 inh: -14; tim23-1 inh: 2; PfHsp90 yeast 2: -1; TIM10 inh: -3; Rce1 inh: inactive

What do the screens show for `CCN(CC)C(=S)SC1CCCCN(C(=O)c2ccccc2)C1=O` (configuration not stated)?
tim10-1 inh: 28; tim23-1 inh: 36; PfHsp90 yeast 2: -15; TIM10 inh: 40; Rce1 inh: inactive; tim10 confirm: 22

What do the screens show for `COc1ccccc1-n1cnc2cc(NCc3cccs3)ccc21`?
tim10-1 inh: 45*; tim23-1 inh: 56*; PfHsp90 yeast 2: 30; TIM10 inh: 45*; Rce1 inh: inactive; tim10-1 confirm: 27; tim10 confirm: -18; tim23-1 confirm: 71*

What do the screens show for `O=C(Oc1cccc(C(=S)N2CCOCC2)c1)c1ccc([N+](=O)[O-])cc1[N+](=O)[O-]`?
tim10-1 inh: 84*; tim23-1 inh: 78*; PfHsp90 yeast 2: 0; TIM10 inh: 84*; Rce1 inh: inactive; tim10-1 confirm: 84*; tim10 confirm: 90*; tim23-1 confirm: 87*

Results for O=C(NNc1ccc([N+](=O)[O-])cc1)c1ccccc1Cl ?
tim10-1 inh: -37; tim23-1 inh: -13; PfHsp90 yeast 2: 16; TIM10 inh: 3; Rce1 inh: inactive
